The supplement of paper PMC10037445
The full ranking holds about 2,900 compounds; the median of “NF-kB SEAP reporter activity, fold change vs agonist alone” is about 0.99, and the highest 2% start at about 2.6. The sample holds the highest values, similar compounds and a random draw of the others, so the mix is not that of the screen.

What was measured:
RAW-Dual [1] = experiment: NF-kB SEAP reporter activity, fold change vs agonist alone; cytotoxicity flag (confluency mask): not cytotoxic; higher = enhanced NF-kB activity
Outline: (§1)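 Reporter activity is given as fold change relative to agonist-alone wells. To measure it, 50 nL of library stock was pin-tooled onto RAW-Dual macrophages (50,000 cells/well, DMEM, 384-well plates), a PRR agonist followed 1 h later, and cells stayed at 37 °C, 5% CO2. Twenty hours on, supernatant was assayed for IRF (QuantiLuc luminescence) and NF-κB (QuantiBlue, 620 nm absorbance), and wells under 70% of agonist-control IncuCyte confluency in both mask sets were marked cytotoxic.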

RAW-Dual [2] = experiment: NF-kB SEAP reporter activity, fold change vs agonist alone; higher = enhanced NF-kB activity
Outline: as §1

RAW-Dual [3] = experiment: NF-kB SEAP reporter activity, fold change vs agonist alone; cytotoxicity flag (confluency mask): cytotoxic (confluency <70% of control); higher = enhanced NF-kB activity
Outline: as §1

[4] = agonist: ODN 1826 (TLR9) 0.5 ug/mL
[5] = agonist: Pam2CSK4 (TLR2/6) 0.1 ug/mL
[6] = agonist: Pam3CSK4 (TLR2/1) 0.1 ug/mL
[7] = library stock concentration (final ~1000-fold dilution): 10 mM, cytotoxicity flag (confluency mask): not cytotoxic, agonist: Imiquimod (TLR7) […]
[8] = library stock concentration (final ~1000-fold dilution): 10 mM, cytotoxicity flag (confluency mask): not cytotoxic, agonist: MPLA (TLR4) […]
[9] = library stock concentration (final ~1000-fold dilution): 10 mM, cytotoxicity flag (confluency mask): cytotoxic (confluency <70% of control), agonist: Imiquimod (TLR7) […]
[10] = library stock concentration (final ~1000-fold dilution): 10 mM, cytotoxicity flag (confluency mask): cytotoxic (confluency <70% of control), agonist: MPLA (TLR4) […]

## O=C(O)CCCN1CCC(OC(c2ccc(Cl)cc2)c2ccccn2)CC1 (stereo not given) (library stock concentration (final ~1000-fold dilution): 10 mM)
RAW-Dual [1]; agonist: LPS (TLR4) 0.1 ug/mL
  NF-kB SEAP reporter activity: 0.969
RAW-Dual [1]; [4]
  NF-kB SEAP reporter activity: 0.924
RAW-Dual [1]; [5]
  NF-kB SEAP reporter activity: 1.07
RAW-Dual [1]; [6]
  NF-kB SEAP reporter activity: 0.895

## O=C(O)CCCN1CCC(OC(c2ccc(Cl)cc2)c2ccccn2)CC1 (stereo not given)
RAW-Dual [2]; [7]
  NF-kB SEAP reporter activity: 0.895
RAW-Dual [2]; [8]
  NF-kB SEAP reporter activity: 1.07

## COc1cc2c(Oc3ccc(NC(=O)C4(C(=O)Nc5ccc(F)cc5)CC4)cc3F)ccnc2cc1OCCCN1CCOCC1 (library stock concentration (final ~1000-fold dilution): 10 mM)
RAW-Dual [1]; agonist: LPS (TLR4) 0.1 ug/mL
  NF-kB SEAP reporter activity: 0.266
RAW-Dual [1]; [4]
  NF-kB SEAP reporter activity: 0.184
RAW-Dual [1]; [5]
  NF-kB SEAP reporter activity: 0.0818
RAW-Dual [1]; [6]
  NF-kB SEAP reporter activity: 0.137

## CN1CCN(C2CCN(C(=O)Nc3cc(Oc4ccc(NC(=O)C5(C(=O)Nc6ccc(F)cc6)CC5)c(F)c4)ccn3)CC2)CC1 (library stock concentration (final ~1000-fold dilution): 10 mM)
RAW-Dual [3]; agonist: LPS (TLR4) 0.1 ug/mL
  NF-kB SEAP reporter activity: 1.43
RAW-Dual [3]; [4]
  NF-kB SEAP reporter activity: 0.896
RAW-Dual [3]; [5]
  NF-kB SEAP reporter activity: 0.607
RAW-Dual [3]; [6]
  NF-kB SEAP reporter activity: 0.664

## COc1cc2nccc(Oc3ccc(NC(=O)C4(C(=O)Nc5ccc(F)cc5)CC4)cc3)c2cc1OC
RAW-Dual [2]; [7]
  NF-kB SEAP reporter activity: 0.555
RAW-Dual [2]; [8]
  NF-kB SEAP reporter activity: 0.59

## COc1cc2nccc(Oc3ccc(NC(=O)C4(C(=O)Nc5ccc(F)cc5)CC4)cc3)c2cc1OC (library stock concentration (final ~1000-fold dilution): 10 mM)
RAW-Dual [1]; agonist: LPS (TLR4) 0.1 ug/mL
  NF-kB SEAP reporter activity: 0.511
RAW-Dual [1]; [4]
  NF-kB SEAP reporter activity: 0.42
RAW-Dual [1]; [5]
  NF-kB SEAP reporter activity: 0.302
RAW-Dual [1]; [6]
  NF-kB SEAP reporter activity: 0.275

## CN1CCN(C2CCN(C(=O)Nc3cc(Oc4ccc(NC(=O)C5(C(=O)Nc6ccc(F)cc6)CC5)c(F)c4)ccn3)CC2)CC1
RAW-Dual [2]; [9]
  NF-kB SEAP reporter activity: 2.76
RAW-Dual [2]; [10]
  NF-kB SEAP reporter activity: 2.32

## COc1cc2c(Oc3ccc(NC(=O)C4(C(=O)Nc5ccc(F)cc5)CC4)cc3F)ccnc2cc1OCCCN1CCOCC1
RAW-Dual [2]; [7]
  NF-kB SEAP reporter activity: 0.252
RAW-Dual [2]; [8]
  NF-kB SEAP reporter activity: 0.252

## CC(Nc1nc(NC(C)C(F)(F)F)nc(-c2cccc(Cl)n2)n1)C(F)(F)F (stereo not given)
RAW-Dual [2]; [7]
  NF-kB SEAP reporter activity: 1.04
RAW-Dual [2]; [8]
  NF-kB SEAP reporter activity: 1.11

## CC(Nc1nc(NC(C)C(F)(F)F)nc(-c2cccc(Cl)n2)n1)C(F)(F)F (stereo not given) (library stock concentration (final ~1000-fold dilution): 10 mM)
RAW-Dual [1]; agonist: LPS (TLR4) 0.1 ug/mL
  NF-kB SEAP reporter activity: 1.26
RAW-Dual [1]; [4]
  NF-kB SEAP reporter activity: 1.18
RAW-Dual [1]; [5]
  NF-kB SEAP reporter activity: 0.998
RAW-Dual [1]; [6]
  NF-kB SEAP reporter activity: 1.09

## CC1CNc2c(cccc2S(=O)(=O)NC(CCCNC(=N)N)C(=O)N2CCC(C)CC2C(=O)O)C1.O (stereo not given) (library stock concentration (final ~1000-fold dilution): 10 mM)
RAW-Dual [1]; agonist: LPS (TLR4) 0.1 ug/mL
  NF-kB SEAP reporter activity: 0.94
RAW-Dual [1]; [4]
  NF-kB SEAP reporter activity: 1.05
RAW-Dual [1]; [5]
  NF-kB SEAP reporter activity: 0.969
RAW-Dual [1]; [6]
  NF-kB SEAP reporter activity: 0.87

## CC1CNc2c(cccc2S(=O)(=O)NC(CCCNC(=N)N)C(=O)N2CCC(C)CC2C(=O)O)C1.O (stereo not given)
RAW-Dual [2]; [8]
  NF-kB SEAP reporter activity: 0.981

## O=C(OC1OC2COC(=O)c3cc(O)c(O)c(O)c3-c3c(cc(O)c(O)c3O)C(=O)OC(C2O)C1O)c1cc(O)c(O)c(O)c1 (stereo not given) (library stock concentration (final ~1000-fold dilution): 10 mM)
RAW-Dual [1]; agonist: LPS (TLR4) 0.1 ug/mL
  NF-kB SEAP reporter activity: 1.34
RAW-Dual [1]; [4]
  NF-kB SEAP reporter activity: 0.874
RAW-Dual [1]; [5]
  NF-kB SEAP reporter activity: 0.809
RAW-Dual [1]; [6]
  NF-kB SEAP reporter activity: 0.393

## O=C(OC1OC2COC(=O)c3cc(O)c(O)c(O)c3-c3c(cc(O)c(O)c3O)C(=O)OC(C2O)C1O)c1cc(O)c(O)c(O)c1 (stereo not given)
RAW-Dual [2]; [7]
  NF-kB SEAP reporter activity: 0.783
RAW-Dual [2]; [8]
  NF-kB SEAP reporter activity: 1.08

## C=C1c2cccc(O)c2C(=O)C2=C(O)C3(O)C(=O)C(C(N)=O)=C(O)C(N(C)C)C3C(O)C12.Cl (stereo not given) (library stock concentration (final ~1000-fold dilution): 10 mM water)
RAW-Dual [1]; agonist: LPS (TLR4) 0.1 ug/mL
  NF-kB SEAP reporter activity: 1.12
RAW-Dual [1]; [4]
  NF-kB SEAP reporter activity: 1.14
RAW-Dual [1]; [5]
  NF-kB SEAP reporter activity: 1.26
RAW-Dual [1]; [6]
  NF-kB SEAP reporter activity: 1.05

## C=C1c2cccc(O)c2C(=O)C2=C(O)C3(O)C(=O)C(C(N)=O)=C(O)C(N(C)C)C3C(O)C12.Cl (stereo not given)
RAW-Dual [2]; library stock concentration (final ~1000-fold dilution): 10 mM water, cytotoxicity flag (confluency mask): not cytotoxic, agonist: Imiquimod (TLR7) […]
  NF-kB SEAP reporter activity: 0.915
RAW-Dual [2]; library stock concentration (final ~1000-fold dilution): 10 mM water, cytotoxicity flag (confluency mask): not cytotoxic, agonist: MPLA (TLR4) […]
  NF-kB SEAP reporter activity: 1.08

## Fc1ccc2c(/C=C/c3nnn[nH]3)c[nH]c2c1
RAW-Dual [2]; [7]
  NF-kB SEAP reporter activity: 0.885
RAW-Dual [2]; [8]
  NF-kB SEAP reporter activity: 1.05

## Fc1ccc2c(/C=C/c3nnn[nH]3)c[nH]c2c1 (library stock concentration (final ~1000-fold dilution): 10 mM)
RAW-Dual [1]; agonist: LPS (TLR4) 0.1 ug/mL
  NF-kB SEAP reporter activity: 1.11
RAW-Dual [1]; [4]
  NF-kB SEAP reporter activity: 0.894
RAW-Dual [1]; [5]
  NF-kB SEAP reporter activity: 0.966
RAW-Dual [1]; [6]
  NF-kB SEAP reporter activity: 1.14

## C/C1=C/CC[C@@]2(C)O[C@@H]2[C@H]2OC(=O)[C@H](CN(C)C)[C@@H]2CC1
RAW-Dual [2]; [7]
  NF-kB SEAP reporter activity: 0.137
RAW-Dual [2]; [8]
  NF-kB SEAP reporter activity: 0.246

## C/C1=C/CC[C@@]2(C)O[C@@H]2[C@H]2OC(=O)[C@H](CN(C)C)[C@@H]2CC1 (library stock concentration (final ~1000-fold dilution): 10 mM)
RAW-Dual [1]; agonist: LPS (TLR4) 0.1 ug/mL
  NF-kB SEAP reporter activity: 0.302
RAW-Dual [1]; [4]
  NF-kB SEAP reporter activity: 0.185
RAW-Dual [1]; [5]
  NF-kB SEAP reporter activity: 0.197
RAW-Dual [1]; [6]
  NF-kB SEAP reporter activity: 0.151

## CCN(CC)CCNC(=O)c1ccc(N)cc1.Cl (library stock concentration (final ~1000-fold dilution): 10 mM)
RAW-Dual [1]; agonist: LPS (TLR4) 0.1 ug/mL
  NF-kB SEAP reporter activity: 0.999
RAW-Dual [1]; [4]
  NF-kB SEAP reporter activity: 1.02
RAW-Dual [1]; [5]
  NF-kB SEAP reporter activity: 0.923
RAW-Dual [1]; [6]
  NF-kB SEAP reporter activity: 1.04

## CN(C)c1ccc(C(=O)NCCCCCCC(=O)NO)cc1
RAW-Dual [2]; [9]
  NF-kB SEAP reporter activity: 2.83
RAW-Dual [2]; [10]
  NF-kB SEAP reporter activity: 2.64

## O=C(CCCCCCNC(=O)c1cnc(N(c2ccccc2)c2ccccc2Cl)nc1)NO
RAW-Dual [2]; [9]
  NF-kB SEAP reporter activity: 1.51
RAW-Dual [2]; [10]
  NF-kB SEAP reporter activity: 2.19

## O=C(N/N=C/c1ccc(O)c(O)c1)c1cc2ccccc2cc1O (library stock concentration (final ~1000-fold dilution): 10 mM)
RAW-Dual [1]; agonist: LPS (TLR4) 0.1 ug/mL
  NF-kB SEAP reporter activity: 0.616
RAW-Dual [1]; [4]
  NF-kB SEAP reporter activity: 0.257
RAW-Dual [1]; [5]
  NF-kB SEAP reporter activity: 0.16
RAW-Dual [1]; [6]
  NF-kB SEAP reporter activity: 0.192

## CN(C)c1ccc(C(=O)NCCCCCCC(=O)NO)cc1 (library stock concentration (final ~1000-fold dilution): 10 mM)
RAW-Dual [3]; agonist: LPS (TLR4) 0.1 ug/mL
  NF-kB SEAP reporter activity: 4.72
RAW-Dual [3]; [4]
  NF-kB SEAP reporter activity: 2.78
RAW-Dual [3]; [5]
  NF-kB SEAP reporter activity: 1.17
RAW-Dual [3]; [6]
  NF-kB SEAP reporter activity: 2.01
